# Source: PubChem (National Center for Advancing Translational Sciences (NCATS))
# G9a inh = blocks human histone lysine methyltransferase G9a; G9a H3K9 monomethylation, AlphaScreen, 2 h; Potency, µM (doses to about 102 µM), inactives show top-dose activity, negative = inhibition, hits mostly inhibitors; hit rate 8.8% among 350,000; further: on the % scale 0 is the no-effect control and ±100 the full control effect; nearly all actives have a fitted effect of over 75% in size
#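 Step 1: enzyme (final 20 nM) with compound, 15 min RT. Step 2: substrate peptide 500 nM and SAM 20 uM, 2 h RT. Step 3: anti-H3K9me1 antibody and AlphaScreen beads, 10 min, then plate read.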
# BAZ2B inh = BAZ2B (human) inhibition. AlphaScreen BAZ2B-H3K14Ac peptide displacement. hit rate 4.4% among 360,000. Potency, µM (titrated, usually from 114 µM), for inactives: at the highest dose activity change, negative = inhibition, usual class: inhibitors; further: on the % scale 0 is the no-effect control and ±100 the full control effect; nearly all actives have a fitted effect of over 60% in size
#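 In this displacement format the biotinylated H3(5-23) peptide acetylated at Lys14 serves as ligand at 50 nM, with BAZ2B at 50 nM in PBS pH 7.4 containing 0.01% Tween-20. Donor and acceptor beads are 10 ug/mL final.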
# Sfp PPTase inh = Sfp phosphopantetheinyl transferase inhibition. Q9F4F7. Biochemical Sfp PPTase activity, qHTS. Potency, µM, for inactives: largest response in the series, negative = inhibition, hits mostly inhibitors. hit rate 3.5% among 310,000. AID 1490;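 further: the enzyme is Sfp with the accession as filed and its product quenches rhodamine fluorescence; 0% = enzyme reaction without inhibitor and -100% = no enzyme wells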
#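 Step 1, compound plus 15 nM Sfp-PPTase, 15 min, room temperature. Step 2, add rhodamine-CoA (5 uM) and BHQ-2-YbbR (12.5 uM). Step 3, read 525/598 nm fluorescence at 0 and 30 min.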
# JMJD2A Tudor inh = JMJD2A Tudor domain (human) inhibition; O75164; AlphaScreen JMJD2A-Tudor / H3K4me3 peptide binding; Potency, µM (doses to about 114 µM), without a hit: at the highest dose activity change, negative = inhibition, most hits filed as inhibitors; hit rate 4.4% among 390,000; further: on the % scale 0 is the no-effect control and ±100 the full control effect; nearly all actives have a fitted effect of over 50% in size
# HP1b binding inh = HP1-beta chromodomain-methylated histone interaction inhibition. P83916. AlphaScreen HP1-beta / biotin-H3K9me3 peptide binding. Potency, µM (highest dose often 114 µM), for inactives: at the top dose activity change, negative = inhibition, most hits filed as inhibitors. hit rate 0.56% among 390,000. AID 540317; further: nearly all actives have a fitted effect of over 70% in size
#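 HP1-beta protein (50 nM final) preincubated 30 min at room temperature with biotinylated H3(1-18)K9me3 peptide (50 nM) in PBS pH 7.4, 0.01% Tween-20, then compound added for 30 min. AlphaScreen streptavidin donor/nickel chelate acceptor beads (10 ug/mL final), 30 min dark, luminescence read.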
# L3MBTL1 inh = blocks human L3MBTL1; Q9Y468; AlphaScreen L3MBTL1–H3K9me1 peptide binding; Potency, µM (doses to about 57.1 µM), for inactives: top-dose activity, negative = inhibition, hits mostly inhibitors; hit rate 0.66% among 230,000; further: on the % scale 0 is the no-effect control and ±100 the full control effect; nearly all actives have a fitted effect of over 60% in size
# Target sequence (Q9Y468 whole entry, looked up): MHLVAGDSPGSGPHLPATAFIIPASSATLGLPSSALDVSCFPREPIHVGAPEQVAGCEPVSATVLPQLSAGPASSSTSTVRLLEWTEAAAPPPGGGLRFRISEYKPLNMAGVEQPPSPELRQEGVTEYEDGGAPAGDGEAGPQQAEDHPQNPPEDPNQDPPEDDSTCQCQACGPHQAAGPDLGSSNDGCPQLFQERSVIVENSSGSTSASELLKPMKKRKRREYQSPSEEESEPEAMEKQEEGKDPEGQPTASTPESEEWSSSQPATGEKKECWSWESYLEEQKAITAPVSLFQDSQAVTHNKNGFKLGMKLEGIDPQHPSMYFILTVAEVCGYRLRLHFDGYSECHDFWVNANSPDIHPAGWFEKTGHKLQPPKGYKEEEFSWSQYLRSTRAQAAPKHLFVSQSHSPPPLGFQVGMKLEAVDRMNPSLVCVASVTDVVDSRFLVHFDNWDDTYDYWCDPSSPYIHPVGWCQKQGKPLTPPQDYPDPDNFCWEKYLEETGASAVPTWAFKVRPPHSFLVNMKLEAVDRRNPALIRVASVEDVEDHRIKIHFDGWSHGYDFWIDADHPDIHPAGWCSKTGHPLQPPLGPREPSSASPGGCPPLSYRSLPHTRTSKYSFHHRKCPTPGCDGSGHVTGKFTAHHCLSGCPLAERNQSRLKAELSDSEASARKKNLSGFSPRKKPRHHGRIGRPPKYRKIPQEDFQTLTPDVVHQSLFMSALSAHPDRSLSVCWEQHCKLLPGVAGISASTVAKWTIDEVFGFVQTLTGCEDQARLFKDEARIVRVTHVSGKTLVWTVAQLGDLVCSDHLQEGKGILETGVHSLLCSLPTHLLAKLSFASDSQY
#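 First, the protein-peptide complex forms for 30 min at room temperature (L3MBTL1 50 nM, biotinylated H3K9me1 peptide 75 nM). Next, compounds are pin-transferred and incubated 30 min. Finally, AlphaScreen beads are added and read after 30 min.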
# An asterisk follows results filed as active; ? = inconclusive; . = no result shown; [ ] = remark or other dose. The list is not random: actives were taken first. Their share in the collection is about 12%. The call rests on the fitted dose curve; in most records, active means well fitted curve in the direction sought with a large enough effect; inconclusive means small, poorly fitted or top-dose-only effect, or another doubt; inactive means no such curve, though single readings can be large; an effect the other way counts as inactive or inconclusive. Potency means the concentration at half of the fitted maximal effect.
SMILES,G9a inh,BAZ2B inh,Sfp PPTase inh,JMJD2A Tudor inh,HP1b binding inh,L3MBTL1 inh
CN(C)c1ccc(CNC(=O)C2CCN(S(=O)(=O)c3ccc4[nH]c(=O)ccc4c3)CC2)cc1,-45.7%[59 µM],-1.5%,.,-19.4%,16.8%[57 µM],.
Cc1ncn(-c2ccccc2)c1-c1ccccc1,20.5%[2.33 µM],50.1µM*,.,?,-4.5%,-14.3%
CCCN(CCC)CCNc1c(NC2CCN(C(=O)OCC)CC2)c(=O)c1=O,-15.2%,8.1%,-0.9%,-6.2%,87.1%,.
O=c1c2c(C(F)(F)F)cc(C(F)(F)F)nc2[nH]n1-c1ccccc1,7.94µM*,?,-8.1%,?,-22.6%,.
CCCc1cc(=O)[nH]c(SCC(=O)C(C)(C)C)n1,70.8µM*,11.5%,-4.9%,-14.3%,6.4%,.
O=C1c2ccccc2C(=O)N1CCCc1c[nH]c2ccccc12,50.1µM*,?,8.1%,?,?,-2.9%
Cc1ccc2[nH]cc(CCNC(=O)/C=C/c3ccco3)c2c1,?,?,6.4%,-33.9%,-0.8%,-21.4%
COc1ccc2c(c1)C(C)CC(C)(C)N2C(=O)Nc1ccccc1 (stereo not given),22.4µM*,?,7.9%,-0.3%[57.1 µM],5.7%,-1.7%
COc1ccc(CCN2CC(C(=O)NCCCn3nc(C)cc3C)CCC2=O)cc1 (stereo not given),.,-1.0%,4.5%,-3.4%,27.6%,.
COc1cc(CNCc2ccncc2)cc(Br)c1OCc1ccccc1F,18.5%[2.33 µM],?,-3.8%,-30.8%,64.2%,3.8%
CCCCc1ccc(/C=C(\C#N)C(N)=S)s1,35.5µM*,44.7µM*,39.8µM*,35.5µM*,25.1µM*,-24.2%
COc1ccc(N2CC(=O)N(c3ccccc3)C2=S)cc1,11.8%[59 µM],2.0%,8.0%,-11.4%,24.7%,18.2%
CCOC(=O)N/N=C1/C[C@@H](O)[C@@H](O)[C@@H]2[C@@H]3C(=O)N(c4cccc(Oc5ccccc5)c4)C(=O)[C@H]3CC[C@H]12,.,.,3.4%,.,.,.
C/C(=N/NC(N)=S)c1ccc(Br)s1,15.8µM*,-17.0%,-0.7%,-35.0%,11.7%,-6.9%
Cc1ccc2nc(/C(C#N)=C/c3ccc(O)c(O)c3)[nH]c2c1,8.91µM*,7.94µM*,-25.2%,15.8µM*,?,.
CCS(=O)(=O)Nc1c(C(=O)O)[nH]c2ccccc12,50.1µM*,-31.3%,5.2%,89.1µM*,-6.4%,-2.9%
N#Cc1ccccc1OCC(=O)N1CCN(c2ccccc2)CC1,1.9%[59 µM],1.8%,.,-5.5%,35.4%,.
COc1ccc(C2C(C#N)=C(N)Oc3cc(C)n(Cc4ccco4)c(=O)c32)cc1 (stereo not given),25.1µM*,-4.2%,31.6µM*,-10.7%[57.1 µM],24.4%,.
N#CC1=C(N)SC(N)=C(C#N)C1c1ccc([N+](=O)[O-])cc1,8.91µM*,-37.4%,5.01µM*,56.2µM*,-36.5%,-12.8%
COc1ccc(OC)c(C(c2nnnn2CC2CCCO2)N2CCN(C)CC2)c1 (stereo not given),?,79.4µM*,-3.6%,-13.7%,17.4%,.
O=C(CC1C(=O)N(c2ccccc2)C(=O)N1CCC1=CCCCC1)Nc1ccc(F)cc1 (stereo not given),13.7%[59 µM],-16.4%,.,-18.2%,21.5%,.
Oc1ccc(/C=N/Nc2cc(N3CCOCC3)nc(N3CCOCC3)n2)cc1O,?,?,79.4µM*,56.2µM*,?,-6.6%
Cc1occc1C(=O)N1CCCC(N2CCN(c3cccc(C(F)(F)F)c3)CC2)C1 (stereo not given),?,?,12.7%,-22.4%,12.6%,.
CCOC(=O)CNC(=O)N1[C@H](c2cccs2)[C@@H](C)C(=O)[C@@H](C)[C@@H]1c1cccs1,0.6%[59 µM],11.9%,.,-14.9%,38.8%,.
COCCn1c(C)nnc1SCC(=O)NNC(=O)c1ccc(Cl)cc1,50.1µM*,0.4%,6.8%,4.3%,20.0%,.
SMILES,G9a inh,BAZ2B inh,Sfp PPTase inh,JMJD2A Tudor inh,HP1b binding inh,L3MBTL1 inh
Nc1nnnn1/N=C\c1ccc(Cl)c([N+](=O)[O-])c1,40.3%[0.0925 µM],2.6%,5.1%,-15.0%,58.3%,4.8%
CCCOc1cccc(C(=O)Nc2cc(-c3ccccc3)no2)c1,5.2%[59 µM],9.9%,.,1.7%,41.2%,.
O=C(C1CCCN1C(=O)c1cccs1)N1CCN(S(=O)(=O)c2ccc(F)cc2)CC1 (stereo not given),-8.4%[12.7 µM],-6.1%,.,-15.4%,16.5%,2.7%
CCN(C(=O)c1cccn(Cc2ccccc2C)c1=O)c1ccccc1,7.4%[59 µM],3.3%,.,0.0%,32.9%[57 µM],.
C#CCOCCOCCOCCNc1nc(N2CCN(C(=O)[C@H](CCC(=O)O)n3cc(C(N)CC(C)C)nn3)CC2)nc(N2CCN(C(=O)[C@H](Cc3ccc(O)cc3)n3cc(C(N)[C@H](C)CC)nn3)CC2)n1 (stereo not given in full),-139.9%[59 µM],31.6µM*,13.2%,.,.,-15.7%
Cc1cccc(C)c1-n1cccc1/C=C1/C(=N)N2C(=NC1=O)SN=C2S(C)(=O)=O,31.6µM*,-28.2%,4.2%,-23.5%,7.8%,.
N=c1c2c(ncn1Cc1ccco1)Oc1ccc3ccccc3c1C2c1ccccc1 (stereo not given),?,44.7µM*,22.4µM*,?,?,-6.3%
COc1ccc(NC(=O)c2c(NCc3cccc(OC)c3)sc3c2CCC3)cc1,14.1µM*,-5.4%,.,-28.5%,-5.6%,.
Cn1c(SCc2ccc(Br)cc2)nc2c([nH]c3ccccc32)c1=O,-0.1%[59 µM],3.1%,.,-7.4%,10.9%[57 µM],.
NCCC[C@@H](CC(=O)N[C@@H]1CCNC[C@H]1C(=O)N[C@H](CC(=O)N[C@@H](CCC(=O)O)CC(=O)O)Cc1c[nH]c2ccccc12)NC(=O)C[C@H](CO)NC(=O)[C@@H]1CNCC[C@H]1N,.,.,-16.8%,.,.,.
COc1ccc(CN2CC(=O)N(c3cc(Cl)ccc3OC)C2=S)cc1OC,?,-22.8%,-17.6%,-19.8%,-12.5%,.
Nc1c(Cl)ncnc1N/N=C/c1cccc(O)c1,30.5%[12.7 µM],-23.6%,56.2µM*,-21.4%,21.1%,.
Cc1cccc(Cn2c(=O)n(Cc3ccc(C(=O)NC4CCN(Cc5ccccc5)CC4)cc3)c(=O)c3ccccc32)c1,-2.2%[59 µM],-1.5%,.,-4.4%,21.4%,.
CCOC(=O)c1nnc2ccnn2c1N,?,-3.3%,-0.1%,89.1µM*,2.1%,2.4%
COc1cccc(-c2c(C#N)c(N)nc3c2c(=O)nc2sccn23)c1,5.9%,-15.9%,18.1%,.,.,-9.7%
Cc1ccc(C(=O)Nc2ccc(C(=O)N/N=C/c3c[nH]c4ccccc34)cc2)cc1,12.5%,-11.6%,13.4%,-11.4%,29.3%,-6.0%
CC1CN(CCOc2ccc([N+](=O)[O-])cc2)CC(C)O1 (stereo not given),2.51µM*,?,-25.0%,6.31µM*,?,6.8%
COc1ccc(C2c3ccc4ccccc4c3Oc3ncn(CCO)c(=N)c32)cc1 (stereo not given),7.9%,?,-26.0%,?,-7.9%,.
Cc1nn(CC(=O)Nc2nnc(CC(=O)N3CCCC3)s2)c(=O)c2ccccc12,44.7µM*,-3.4%,6.6%,3.8%[11.4 µM],-8.0%,-0.6%
